G9a inh – inhibitors of human histone lysine methyltransferase G9a | Q96KQ7 | G9a H3K9 monomethylation, AlphaScreen, 2 h | Potency, µM (top dose mostly 102 µM), without a hit: at the highest dose activity, negative = inhibition, hits mostly inhibitors | actives 8.8% (n = 350,000); also: % is scaled to controls: 0 for no effect and ±100 for the full control effect; nearly all actives have a fitted effect of over 75% in size
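Compounds were preincubated with 20 nM G9a for 15 min, after which biotinylated H3K9 peptide (500 nM) and SAM (20 uM) started a 2 h room-temperature reaction. Monomethylated product was quantified by antibody-based AlphaScreen chemiluminescence.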
PLK1 PBD inh – PLK1 (human) polo-box domain binding inhibition; Plk1 PBD binding of FITC phosphopeptide, fluorescence polarization; actives 2.8% (n = 360,000); P53350; Potency, µM, for inactives: max response, negative = inhibition, hits mostly inhibitors; also: series mostly up to about 57 µM; % is scaled to controls: 0 for no effect and ±100 for the full control effect; nearly all actives have a fitted effect of over 65% in size
BAZ2B inh – BAZ2B (human) inhibition. Q9UIF8. AlphaScreen BAZ2B-H3K14Ac peptide displacement. Potency, µM (highest dose often 114 µM), for inactives: top-dose activity change, negative = inhibition, most hits filed as inhibitors. actives 4.4% (n = 360,000). AID 504333; also: % is scaled to controls: 0 for no effect and ±100 for the full control effect; nearly all actives have a fitted effect of over 60% in size
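BAZ2B (50 nM) with biotin-H3(5-23)K14Ac peptide (50 nM) in PBS pH 7.4, 0.01% Tween-20, preformed 30 min, then compound 30 min at room temperature; top concentration 110uM. AlphaScreen streptavidin donor/nickel chelate acceptor beads (10 ug/mL final), 20 min dark, signal read.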
HP1b binding inh – blocks HP1-beta chromodomain binding to methylated histone tails; P83916; AlphaScreen HP1-beta / biotin-H3K9me3 peptide binding; Potency, µM (titrated, usually from 114 µM), inactives show at the top dose activity change, negative = inhibition, hits mostly inhibitors; actives 0.56% (n = 390,000); AID 540317; also: nearly all actives have a fitted effect of over 70% in size
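Compound inhibition of the preformed complex between 50 nM HP1-beta and 50 nM biotinylated H3K9me3 peptide was read by AlphaScreen. Buffer was PBS pH 7.4 with 0.01% Tween-20. Incubations ran 30 min at room temperature, with 10 ug/mL donor/acceptor beads.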
JMJD2A Tudor – blocks the human JMJD2A Tudor domain | O75164 | AlphaScreen JMJD2A-Tudor / H3K4me3 peptide binding | Potency, µM (highest dose often 114 µM), for inactives: at the top dose activity change, negative = inhibition, actives largely listed as inhibitors | actives 4.4% (n = 390,000) | AID 504339; also: % is scaled to controls: 0 for no effect and ±100 for the full control effect; nearly all actives have a fitted effect of over 50% in size
VDR inh – blocks the human vitamin D receptor | VDR-SRC2-3 peptide fluorescence polarization, 2 h | Potency, µM, for inactives: max response, negative = inhibition, hits mostly inhibitors | actives 0.93% (n = 400,000); also: % is scaled to controls: 0 for no effect and ±100 for the full control effect
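The screen uses fluorescence polarization to detect compounds that interfere with recruitment of the SRC2-3 coactivator peptide to VDR; plates are read after 2 h at room temperature.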
Starred values were filed as active, the others as inactive; ? = inconclusive; . = not tested or not shown; ! = a repeat was not active; [ ] = remark or other dose. Compounds with a hit are over-represented: about 11% of the library has one in this group of screens. Calls follow the shape of the dose curve; as a rule, active = well fitted curve in the direction sought with a large enough effect; inconclusive = small, poorly fitted or top-dose-only effect, or another doubt; inactive = no such curve, though single readings can be large; an effect the other way counts as inactive or inconclusive. Potency is read from the fitted curve at half-maximal effect.

SMILES	G9a inh	PLK1 PBD inh	BAZ2B inh	HP1b binding inh	JMJD2A Tudor	VDR inh
Nc1nc(-c2cccc(Br)c2)cs1	?	?	?	-5.7%	-32.7%	-18.8%
Oc1ccc(N=Nc2cccc(Cl)c2)cc1C=Nc1ccc(N2CCOCC2)cc1	?	-18.5%	7.94µM*	?	?	-8.4%
Cc1ccc(/C=N/c2sc3c(c2C#N)CCC3)o1	17.8µM*	-3.3%	?	-69.3%	44.7µM*	-2.9%
COC(=O)C(C)Sc1nnc2cc(C)c3cc(C)cc(C)c3n12 (configuration not stated)	8.91µM*	.	?	29.7%	-17.9%	7.1%
COC(=O)CSc1nc2c(c(-c3ccco3)c1C#N)CCCC2	2.24µM*	26.7µM*	28.2µM*	67.3%	-15.9%	-11.8%
Brc1cc2c(cc1Br)OCCOCCOCCO2	.	1.6%	-25.2%	41.8%	8.0%	1.7%
S=C(c1ccc(-c2ccc(Cl)cc2)o1)N1CCCCC1	12.6µM*	-18.0%	28.2µM*	?	22.4µM*	-18.4%
NC(=O)c1c(NC(=O)CCCC(=O)O)sc2c1CCCCCC2	50.1µM*	26.7µM*	1.9%	?	-30.9%[57.1 µM]	?
NC(=O)c1ccc(-n2nnnc2Oc2ccccc2)cc1	8.2%[12.7 µM]	23.8µM*	5.5%	-20.8%	?	-20.7%
CCCCCCCCCCCCCCCCCC(=O)OC(CC(=O)O)C[N+](C)(C)C (configuration not stated)	16.8µM*!	.	.	.	.	17.3%
Cn1cccc1/C=C1\SC(=S)N(CC(=O)O)C1=O	-20.4%[59 µM]	30.3%	-34.4%	3.6%	-17.4%	-0.1%
CCC(=O)N(CCC(c1ccc(C)cc1)c1ccco1)Cc1ccco1 (configuration not stated)	?	-26.4%	50.1µM*	-8.8%	?	?
Cc1ccccc1OCC(O)CNCCOc1ccc(C(N)=O)cc1 (configuration not stated)	-37.8%[2.33 µM]	.	.	.	.	11.7%
COc1ccc2nc(NC(=O)c3ccc(-c4cccc([N+](=O)[O-])c4)o3)sc2c1	?	.	79.4µM*	.	.	.
Nc1cc(N)nc(SCC(=O)c2ccc3c(c2)NC(=O)CO3)n1	35.5µM*	-13.9%	-10.3%	6.0%	11.3%	15.6%
COc1ccc(S(=O)(=O)Nc2nnc(Cc3ccc(OC)c(OC)c3)s2)cc1	-48.8%	26.7µM*	0.4%	-2.8%	-21.0%	-3.6%
CN(C)C(=O)c1cc(C(=O)c2ccccc2C(F)(F)F)c[nH]1	6.9%	26.7µM*	-9.9%	-6.3%	?	-2.3%
Cn1c(Cn2nnc3ccccc32)nnc1SCC(=O)c1ccc(F)cc1	35.5µM*	-16.3%	-6.5%	22.2%	44.7µM*	-24.6%
O=C(CSc1nc(-c2ccccc2)cs1)NC(=O)NCc1ccco1	6.1%[59 µM]	-17.7%	-2.4%	11.7%	-25.2%	-7.0%
COc1ccc(Cl)cc1NC(=S)NCc1cccnc1	-30.5%	-5.9%	-22.0%	45.6%	-2.0%	5.1%
O=C(Nc1nnc(Cc2ccccc2)s1)C1CCC1	5.5%	-13.6%	-21.8%	21.4%	-6.6%	-21.7%
C#CCCc1cocc1/C=[N+](\[O-])c1ccc(C(=O)OCC)cc1	10.9%[0.501 µM]	-16.3%	-3.1%	19.6%	-34.3%	-9.9%
CCS(=O)(=O)c1ncc(Cl)c(C(=O)NCc2ccccc2)n1	?	.	-8.4%	45.6%	-13.9%	-6.6%
COC(=O)C1CN(C(=O)C(C)Oc2ccc(C)c(C)c2)c2ccccc2O1 (configuration not stated)	52.0%	-6.5%	1.6%	44.9%	-12.0%	-23.4%
CN(C)c1ccc(C(CNC(=O)c2ccccc2F)c2c[nH]c3ccccc23)cc1 (configuration not stated)	?	-23.0%	?	13.5%	?	-8.5%
SMILES	G9a inh	PLK1 PBD inh	BAZ2B inh	HP1b binding inh	JMJD2A Tudor	VDR inh
Cc1ccc2nc(CSc3nnc(-c4ccncc4)n3C)cc(=O)n2c1	39.8µM*	-12.9%	-17.3%	39.3%	-6.5%	-10.4%
COc1ccc(CN(C)CCc2ccccn2)c(OC)c1OC	7.8%[2.33 µM]	-6.7%	28.2µM*	?	1µM*	1.2%
Cc1[nH]n(-c2cccc([N+](=O)[O-])c2)c(=O)c1-c1ccccc1	-50.8%	-7.1%	?	7.9%	-25.1%	-16.0%
Cc1ccc(Cn2cc(CN3CC(N4CCN(CCO)CC4)CS3(=O)=O)nn2)cc1 (configuration not stated)	.	-15.6%	.	.	.	.
O=c1cc(OCc2ccccc2)cc[nH]1	?	0.6%	2.82µM*	8.91µM*	11.2µM*	8.3%
Clc1ccc(-n2ncc3c(NCc4ccco4)ncnc32)cc1	-43.9%[0.0925 µM]	-8.7%	-0.6%	49.5%	0.0%	23.2%
COCCNc1nnc(SCC(=O)NC(=O)c2ccc(Cl)cc2)s1	-44.5%	-6.4%	-1.6%	2.9%	-17.3%	-6.5%
CCCc1nnc(NC(=O)Cn2c(=O)oc3cc(Br)ccc32)s1	28.2µM*	0.0%	-8.7%	5.9%	-6.5%	-12.0%
COc1cccc(-n2c([S-])c(C(=O)Nc3ccc(C(F)(F)F)cc3)[n+]3ccccc23)c1	-21.7%	.	-4.4%	.	.	.
CN(C(=S)NC(=O)C12CC3CC(CC(C3)C1)C2)c1ccc(O)cc1	.	33.6µM*	.	10µM*	50.1µM*	?
CCCc1nc2ccccc2n2c(-c3cccc(C)c3)c3c(=O)n(C)c(=O)n(C)c3c12	18.4%[59 µM]	.	9.7%	62.0%	17.5%	-17.9%
Cc1ccc(Nc2nc(C)cs2)cc1	35.5µM*	?	-22.9%	?	?	-7.2%
O=C(NC1CC(=O)N(c2cccc(F)c2)C1)C1CCCC1 (configuration not stated)	-1.3%[59 µM]	.	-0.6%	-4.7%	-4.2%	-6.2%
CC(=O)NCc1ccc(S(=O)(=O)N2CCN(c3ccccn3)CC2)cc1	?	-13.7%	5.5%	25.6%	-6.2%	-6.3%
CC(C)CC(NC(=O)CC12CC3CC(CC(C3)C1)C2)C(=O)NC1=NCCS1 (configuration not stated)	.	15µM*	4.8%	3.6%	22.4µM*	70.8µM*
CCCN1CNc2c(c(=O)[nH]c(=S)n2Cc2ccc(OC)c(OC)c2)C1	.	.	.	1.7%	-16.3%	7.8%
Clc1ccc(CSc2nnc(-c3ccccn3)n2Cc2ccco2)c(Cl)c1	50.1µM*	-17.4%	-4.7%	19.5%	?	-13.4%
C=CCN=c1scc(-c2ccccc2)n1/N=C/c1ccccn1	?	-9.1%	28.2µM*	28.2µM*	44.7µM*	-17.1%
